# For part of these data: Measured potencies and affinities stand elsewhere. Calls of active or inactive are those of the source.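 How the source made its calls, unless noted: active means fitted half-maximal concentration within the tested range, moderate curve steepness, significant signal drop, and little compound fluorescence or bead-linkage interference; inactive means the rest.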
# Tests used:
# [1] = target: Cell division control protein 42 homolog (Homo sapiens) (UniProt P60953); experiment: inhibition of fluorescent GTP binding to constitutively active Cdc42 – biochemical, multiplex bead flow cytometry, Bodipy-FL-GTP, dose response (AID 1333;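 active means fitted half-maximal concentration within the tested dose range, moderate curve steepness, a statistically real signal drop, and little compound fluorescence or tag-binding interference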)
# Sequence of Cell division control protein 42 homolog (Homo sapiens) (P60953 whole entry, looked up): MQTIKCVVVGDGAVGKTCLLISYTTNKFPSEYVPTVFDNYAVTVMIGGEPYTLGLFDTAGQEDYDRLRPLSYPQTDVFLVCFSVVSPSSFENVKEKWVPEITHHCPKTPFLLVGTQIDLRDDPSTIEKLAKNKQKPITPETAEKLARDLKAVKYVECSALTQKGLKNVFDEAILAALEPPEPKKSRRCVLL
# [2] = target: Cell division control protein 42 homolog (Homo sapiens) (UniProt P60953); experiment: inhibition of fluorescent GTP binding to wildtype Cdc42 – biochemical, multiplex bead flow cytometry, Bodipy-FL-GTP, dose response (AID 1334); details: bead-based flow cytometry, Bodipy-FL-GTP binding to GST-Cdc42; at 100 µM (top of the series) unless noted
# [3] = target: GTPase HRas (Homo sapiens) (UniProt P01112); experiment: Ras wt fluorescent GTP loading blockade – biochemical, wildtype, multiplex bead flow cytometry, dose response (AID 1335;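 active means fitted half-maximal concentration within 10 nM to 100 µM, steepness 0.5 to 2, significant signal drop, low assay interference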); details: bead-based flow cytometry, Bodipy-GTP binding to GST-Ras; at 100 µM (top of the series) unless noted
# Sequence of GTPase HRas (Homo sapiens) (P01112 whole entry, looked up): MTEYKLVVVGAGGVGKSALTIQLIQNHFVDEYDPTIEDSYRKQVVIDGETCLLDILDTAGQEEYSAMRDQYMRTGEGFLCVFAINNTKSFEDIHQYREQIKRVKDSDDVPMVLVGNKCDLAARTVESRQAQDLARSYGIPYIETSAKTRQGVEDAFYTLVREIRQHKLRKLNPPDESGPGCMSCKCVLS
# [4] = test system: Ras-related protein Rab-7a (dog), GTP binding; experiment: blockers of fluorescent GTP binding to Rab7 – biochemical, wildtype, multiplex bead flow cytometry, dose response (AID 1336; call rule not given here)
# [5] = target: Ras-related C3 botulinum toxin substrate 1 (Homo sapiens) (UniProt P63000); experiment: inhibition of wildtype Rac1 nucleotide loading – biochemical, multiplex bead flow cytometry, dose response (AID 1340;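 active means dose curve with midpoint inside tested range, moderate steepness, plateau gap beyond fit error, low compound glow and bead-link interference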); details: GST-Rac1 beads, Bodipy-FL-GTP binding; at 100 µM (top of the series) unless noted
# [6] = target: GTPase HRas (Homo sapiens) (UniProt P01112); experiment: blockade of GTP loading onto mutant Ras – biochemical, activated mutant, multiplex bead flow cytometry, dose response (AID 1341;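 active means dose-response curve with midpoint inside the tested range, moderate steepness, significant amplitude and little compound fluorescence or bead-attachment interference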;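 further: GST-tagged constitutively activated Ras mutant immobilized on beads and multiplexed with other GTPases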)
SMILES,outcome [1],"fluorescence, percent of control (lower = inhibition) [2]","GTP binding, percent of control [3]",outcome [4],"GTP binding signal, raw median fluorescence (lower = inhibition) (MCF (arbitrary fluorescence units)) [5]",outcome [6]
CC(C)(C)NC(=O)CSc1nccn1Cc1ccccc1,inactive,33.3%,78.6%,inactive,144,inactive
CC(C)CCNC(=O)Cc1ccc(Nc2nc(=S)[nH]c3ccccc23)cc1,inactive,32.2%,71.5%,inactive,169,inactive
Nc1nonc1-c1nc2ccccc2n1CC(=O)N/N=C/c1ccc(-c2ccccc2C(=O)O)o1,inactive,30.6%,68.4%,inactive,133,inactive
O=C(Cn1cnc2cc([N+](=O)[O-])ccc2c1=O)NCCc1ccc(F)cc1,inactive,35.9%,80.9%,inactive,182,inactive
CCOC(=O)c1c(NC(=O)/C=C/c2ccc3c(c2)OCO3)sc(C)c1CC,inactive,30.9%,75.9%,inactive,256,inactive
COc1cc(C)c2c(c1C=O)Oc1c(c(C)c(O)c3c1C(O)OC3=O)OC2=O (stereo not given),inactive,54.3%,102%,inactive,135,inactive
CCOc1ccccc1C(=O)Nc1cccc(-c2ccc3nncn3n2)c1,inactive,33.5%,73.1%,inactive,194,inactive
O=C(NC1CCCCC1)C(c1ccco1)N(Cc1ccco1)C(=O)c1ccco1 (stereo not given),inactive,90.7%,174%,inactive,176,inactive
COc1cc(/C=N\NC(=O)CNC(=O)C2COc3ccccc3O2)ccc1O (stereo not given),inactive,51.5%,62.3%,inactive,191,inactive
CCC(Oc1ccc2ccccc2c1)C(=O)O (stereo not given),inactive,123%,156%,inactive,190,inactive
O=C(Cn1cnc2c(nnn2Cc2ccccc2F)c1=O)NCC1CCCO1 (stereo not given),inactive,51.6%,63.1%,inactive,208,inactive
N#Cc1ccc(OCc2ccc(C(=O)O)o2)cc1,inactive,63.6%,87.2%,inactive,37.7,inactive
Cc1ccc(/C=C/C(=O)c2ccccc(=O)c2O)cc1C,inactive,37.3%,81.8%,inactive,245,inactive
O=C(O)CC/C(=C\c1ccc(N2CCCC2)c([N+](=O)[O-])c1)c1nc2ccccc2s1,inactive,34.4%,81.8%,inactive,244,inactive
COc1ccc(C(CC(=O)O)NC(=O)c2cc3cc(Br)ccc3oc2=O)cc1OC (stereo not given),inactive,31%,78.7%,inactive,213,inactive
COc1ccc(-c2nn(-c3ccccc3)cc2C(=O)NCCCn2ccnc2)cc1,inactive,49.1%,61.1%,inactive,202,inactive
Cc1ccc(OCc2ccc(C(=O)Nc3nc4ccccc4n3Cc3ccccc3)o2)c([N+](=O)[O-])c1,inactive,48.5%,60.3%,inactive,193,inactive
CNC(=O)COC(=O)c1cc(NC(=O)c2ccco2)c(OC)c(OC)c1,inactive,39.3%,78%,inactive,158,inactive
Cc1cc(C)n2nc(C(=O)N3CCCC(CNS(=O)(=O)c4cccs4)C3)cc2n1 (stereo not given),inactive,37.1%,85.6%,inactive,284,inactive
Cc1ccc(/C(N)=N/OC(=O)CCC2CCCCC2)cc1,inactive,80.5%,154%,inactive,180,inactive

SMILES,outcome [1],"fluorescence, percent of control (lower = inhibition) [2]","GTP binding, percent of control [3]",outcome [4],"GTP binding signal, raw median fluorescence (lower = inhibition) (MCF (arbitrary fluorescence units)) [5]",outcome [6]
CCCOc1ccc(OCCSc2nc3ccccc3n2CC(=O)O)cc1,inactive,60.2%,87.7%,inactive,35.1,inactive
CCOC(=O)c1c2c3c(c(Cl)ccc3[nH]c1=O)C(=O)c1ccccc1-2,inactive,19.1%,46.2%,inactive,103,inactive
Cc1cccc(COc2nc3ccccc3cc2C(=O)O)c1,inactive,54.8%,213%,inactive,52.2,inactive
Cc1sc2ncnc(N/N=C/c3ccc(O)cc3)c2c1C,inactive,27.2%,64.8%,inactive,312,inactive
O=C(CN1C(=O)S/C(=C/c2cccnc2)C1=O)N1CCOCC1,inactive,54.1%,68.5%,inactive,221,inactive
Cc1ccc(OCCSc2nc3ccccc3n2CC(=O)O)c(C)c1,inactive,55.9%,85%,inactive,29.2,inactive
Cc1nc(NC(=O)/C=C/c2ccc(Cl)cc2Cl)sc1C(=O)N(C)C,inactive,45%,61.1%,inactive,182,inactive
COc1ccc(CNc2nc3ccccc3n2Cc2ccc(C)cc2)cc1OC,inactive,73%,73.9%,inactive,343,inactive
Cc1ccc2c(c1)c1nnc(SCC(=O)N3CCCc4ccccc43)nc1n2CC(=O)O,inactive,17.6%,37.8%,inactive,96.4,inactive
O=C(COc1ncnc2cc([N+](=O)[O-])ccc12)NC(=O)NC1CCCCC1,inactive,31.6%,70.8%,inactive,153,inactive
CC(=O)NC1CC2CCCC(C1)N2C(=O)Nc1ccc(Cl)c(C(F)(F)F)c1 (stereo not given),inactive,91.1%,146%,inactive,174,inactive
O=C(c1cccnc1SCCc1ccccc1)N1CCOCC1,inactive,77.3%,101%,inactive,64.8,inactive
Cn1c(/C(C#N)=C/c2ccncc2)nc2ccccc21,inactive,36.7%,87.2%,inactive,266,inactive
CCOc1ccc2nc(SCc3ccc(CC(=O)O)cc3)c(C#N)cc2c1,inactive,28.4%,73.2%,inactive,201,inactive
CSc1nc2nccc(-c3ccc(-c4ccccc4)cc3)n2n1,inactive,79.7%,132%,inactive,138,inactive
O=C(O)C1CCCN1C(=O)OCc1ccccc1 (stereo not given),inactive,108%,188%,inactive,235,inactive
Cc1cc(NC(=O)c2cccc(C(=O)Nc3cc(C)on3)n2)no1,inactive,40%,86.3%,inactive,296,inactive
CCOc1ccc(Cn2c3ccc(OC)cc3c3nc4ccccc4nc32)cc1,inactive,114% [at 33.3 µM],127% [at 33.3 µM],inactive,242,inactive
COc1ccccc1CNC(=O)c1c(N)n(CCCN2CCOCC2)c2nc3ccccc3nc12,inactive,44.4%,89.9%,inactive,214,inactive
O=C(O)c1ccccc1SCc1ccc2c(c1)OCO2,inactive,71%,79.2%,inactive,0,inactive

SMILES,outcome [1],"fluorescence, percent of control (lower = inhibition) [2]","GTP binding, percent of control [3]",outcome [4],"GTP binding signal, raw median fluorescence (lower = inhibition) (MCF (arbitrary fluorescence units)) [5]",outcome [6]
Cc1cc(C(=O)O)sc1CNc1ccc(Cl)cc1,inactive,63.1%,88.6%,inactive,34.7,inactive
CCOc1c2ccc(C(=O)N[C@H](C)C3CCCCC3)cc2nn1CCOC,inactive,94.9%,152%,inactive,197,inactive
O=C(OCCN1CCCCC1)c1cc2ccccc2o1,inactive,34.8%,79.9%,inactive,271,inactive
Cc1ccc(-n2nc3c(=S)[nH]nc(C)c3c2C)cc1,inactive,54.7%,66.3%,inactive,201,inactive
O=C(C#Cc1ccccc1)c1ccc([N+](=O)[O-])cc1,inactive,25.5%,74.2%,inactive,264,inactive
Cc1nn(-c2ccc(F)cc2)c(Cl)c1/C=C(\CC(=O)O)c1nc2ccccc2s1,inactive,77.1%,127%,inactive,160,inactive
O=C(Oc1cccc(O)c1)C1CCCCC1,inactive,36.8%,81.6%,inactive,296,inactive
CCOc1ccc(CCNc2ccc3nnc(-c4ccccc4)n3n2)cc1OCC,inactive,40.9%,54.2%,inactive,141,inactive
CCOc1cc(C2c3c(-c4ccccc4)n[nH]c3C(=O)N2c2ccc(C(=O)O)cc2)ccc1O (stereo not given),inactive,29%,79.3%,inactive,95.9,inactive
CC(C)(C)C(=O)c1sc2nc(-c3cccs3)cc(C(F)(F)F)c2c1N,inactive,86.4%,182%,inactive,194,inactive
O=S1(=O)N=C(N(CCO)/N=C/c2ccccc2)c2ccccc21,inactive,31.3%,63.2%,inactive,139,inactive
Cc1ccc(-c2ccc(/C=C3\SC(N4CCOCC4)=NC3=O)o2)cc1,inactive,31.4%,71.6%,inactive,195,inactive
O=C(C1CCCO1)N1CCN(C(=S)Nc2ccccc2C(F)(F)F)CC1 (stereo not given),inactive,53.3%,64.3%,inactive,208,inactive
CSc1ccc(/C=N/NC(=O)c2cc(O)cc(O)c2)cc1,inactive,33.1%,58.6%,inactive,160,inactive
Cc1cccc(C)c1CNc1ncccc1C(=O)O,inactive,59%,215%,inactive,56.4,inactive
O=S(=O)(Nc1cc(Sc2ncn[nH]2)c(O)c2ccccc12)c1ccccc1,inactive,31.4%,71.9%,inactive,155,inactive
Cc1cc(C(F)(F)F)c(C#N)c(SCC(=O)Nc2nc3ccccc3s2)n1,inactive,89.9%,105%,inactive,188,inactive
COc1cc2c3nnc(-c4ccc(F)cc4)c-3cn(Cc3cccc(F)c3)c2cc1OC,inactive,38.2%,86.4%,inactive,293,inactive
Cc1cc2ccccn2c1C(=O)c1ccc(Cl)c([N+](=O)[O-])c1,inactive,38.8%,86.1%,inactive,216,inactive
O=C(O)c1ccc(CNCc2cccc(Br)c2)s1,inactive,62.4%,89.5%,inactive,33.7,inactive

# — PubChem BioAssay
